The text below walks through data of PubChem BioAssay (Tox21).

Molecules are shown by their SMILES. Inconclusive results are not listed. Activity calls are given as the source filed them. Calls follow the shape of the dose curve; as a rule, active = well fitted activation curve with a large enough effect in the repeat runs; inconclusive = weak or mixed curves; inactive = flat fitted curve, though single readings scatter.
% is scaled to controls: 0 for no effect and ±100 for the full control effect; potency is read from the fitted curve at half-maximal effect.

This experiment is described as follows: A CellTox Green Cytotoxicity Assay to monitor cytotoxicity in HepG2 cells - 40 hour (AID 1224879). Also: nearly all actives have a fitted effect of over 40% in size. The conditions noted are these: CellTox Green fluorescence; series mostly up to 76.8 µM; cytotoxicity increase: at the top concentration. The text has this:
National Center for Advancing Translational Sciences [NCATS]
NIH Chemical Genomics Center [NCGC]
U.S. Environmental Protection Agency [EPA]
National Institutes of Environmental Health Sciences [NIEHS]
National Toxicology Program [NTP]
Cell-based models are critical for drug discovery. Determining the natural cytotoxic effects resulting from test compounds is an essential research activity. A CellTox Green Cytotoxicity Assay to monitor cytotoxicity in real time of continues cell culture during 40 hours of the compound treatment was used to screen Tox21 10K library compounds in HepG2 cells. CellTox Green Cytotoxicity Assay is a nonlytic, homogeneous, biofluorescent method to measure cytotoxicity in cell culture after experimental manipulation. The assay system uses a proprietary asymmetric cyanine dye that is excluded from viable cells but preferentially stains the dead cell's DNA. […] Viable cells produce no appreciable increases in fluorescence. Therefore, the fluorescence signal produced by the binding interaction with dead cell DNA is proportional to cytotoxicity.
The mixture of HepG2 cell suspension and reagents were dispensed at 600cells/6 ul/well in 1536-well tissue culture treated black solid bottom plates using a Multidrop dispenser. After the assay plates were incubated at a 37 C/5% CO2 incubator for 5 hours, 23 nL of compounds dissolved in DMSO, positive and negative controls was transferred to the assay plate by a pintool work station. The plates were incubated at 37 C for 40 hours. The fluorescence intensity were measured at 0h, 8h, 16h, 24h, 32h and 40h time points using ViewLux plate reader during compound treatment.
In the case of `C[N+](=O)[O-]`, the “cytotoxicity increase” value was 1.94% (inactive).

Consider `Cc1cccc(C#N)c1`, for which the “cytotoxicity increase” value is -1.7% (inactive).

For `NC(=O)c1cc([N+](=O)[O-])cc([N+](=O)[O-])c1`, the “cytotoxicity increase” value was -6.06% [at 35.3 µM] (inactive).

With `COC(=O)c1ccccc1S(=O)(=O)NC(=O)N(C)c1nc(C)nc(OC)n1`, the “cytotoxicity increase” value was -17.9% (inactive).

Regarding `CC1=C(C(=O)O)N2C(=O)[C@@H](N)[C@H]2SC1`, the cytotoxicity increase is -6.02% [at 15.8 µM] (inactive).

With `Nc1cc2c3c(c1)C(c1ccccc1)=N[C@@H](NC(=O)c1cccnc1)C(=O)N3CC2`, the “cytotoxicity increase” value is -14.8% (inactive).

As for `C(CCOCC1CO1)COCC1CO1` (stereo not given), the “cytotoxicity increase” value was -14.2% (inactive).

Consider `CCC(Cl)[N+](=O)[O-]` (stereo not given), for which the “cytotoxicity increase” value is 0.314% (inactive).

In the case of `O=C(Nc1ccccc1)c1ccccc1I`, the “cytotoxicity increase” value was -11% (inactive).

For the molecule `O=C1OC(=O)C2C1C1(Cl)C(Cl)=C(Cl)C2(Cl)C1(Cl)Cl` (stereo not given), the “cytotoxicity increase” value is -21% (inactive).

For `COC(C)(C)C`, the “cytotoxicity increase” value was 6.5% (inactive).

Take `CC(=O)CCc1ccc2c(c1)OCO2`: the “cytotoxicity increase” value was -7.68% (inactive).

As for `CCCCOC(=O)[C@@H](C)Oc1ccc(Oc2ccc(C#N)cc2F)cc1`, the “cytotoxicity increase” value is -2.71% (inactive).

With `CCCCOC(=O)c1ccccc1N`, the Potency was 55.3 µM (active).

As for `c1cc2c(c(N3CCNCC3)c1)OCCO2`, the “cytotoxicity increase” value was -22.6% [at 35.3 µM] (inactive).

`CCOP(=O)(OCC)OP(=O)(OCC)OCC`: the “cytotoxicity increase” value is -4.55% (inactive).

Take `Cc1ncc(CNC(=O)N(CCCl)N=O)c(N)n1`: the “cytotoxicity increase” value was 3.89% [at 35.3 µM] (inactive).

Regarding `COc1cc(OC)nc(Oc2cccc(Oc3nc(OC)cc(OC)n3)c2C(=O)O)n1`, the “cytotoxicity increase” value is -8.74% (inactive).

As for `CC1(C)C(=O)NC(=O)NC1=O`, the “cytotoxicity increase” value is -0.894% (inactive).

For `COC(=O)C(c1ccccc1)C1CCCCN1` (stereo not given), the “cytotoxicity increase” value is 0.968% (inactive).

Turning to `O=[N+]([O-])c1ccc(CBr)cc1`, the “cytotoxicity increase” value was -18.3% (inactive).

On to `COc1cc(C[C@@H](C)N)c(OC)cc1C`, for which the “cytotoxicity increase” value is 0.405% (inactive).

Regarding `NC(=S)C(N)=S`, the “cytotoxicity increase” value is -1.16% (inactive).

On to `CCCSP(=S)(OCC)Oc1ccc(Cl)cc1Cl` (stereo not given), for which the “cytotoxicity increase” value was -2.89% (inactive).

Regarding `CC1(C)CON(Cc2ccccc2Cl)C1=O`, the “cytotoxicity increase” value is 0.326% (inactive).

Consider `CCOC(=O)CP(=O)(OCC)OCC`, for which the “cytotoxicity increase” value was -11.1% (inactive).

Take `CCOC(=O)C1(c2ccccc2)CCN(CCc2ccc(N)cc2)CC1`: the “cytotoxicity increase” value is -0.852% [at 35.3 µM] (inactive).

As for `O=S(=O)(O)C(F)(F)C(F)(F)C(F)(F)C(F)(F)C(F)(F)C(F)(F)F`, the “cytotoxicity increase” value is 4.63% (inactive).

In the case of `[O]=[Cd]`, the “cytotoxicity increase” value is -0.758% (inactive).

As to `CCN(CC)c1nc(C)cc(OP(=S)(OC)OC)n1`, the “cytotoxicity increase” value was -0.108% (inactive).

Consider `O=[N+]([O-])c1cc(Cl)c(Cl)c(Cl)c1`, for which the “cytotoxicity increase” value was 6.09% (inactive).

For the molecule `C[C@@H]1CN(C2CCC(C#N)(c3ccc(F)cc3)CC2)CC[C@]1(C(=O)O)c1ccccc1` (stereo not given in full), the “cytotoxicity increase” value was -2.36% [at 35.3 µM] (inactive).

As for `CCN(CC)CCOC(=O)C(C)(c1ccccc1)c1ccccc1`, the “cytotoxicity increase” value is 28.3% [at 35.3 µM] (inactive).

In the case of `CN1C(=S)CN=C(c2ccccc2)c2cc(Cl)ccc21`, the “cytotoxicity increase” value is 5.62% [at 35.3 µM] (inactive).

On to `CCNc1nc(NC(C)C)nc(OC)n1`, for which the “cytotoxicity increase” value is -10.6% (inactive).

Consider `CCC(C)(C)c1cc(-n2nc3ccccc3n2)c(O)c(C(C)(C)CC)c1`, for which the “cytotoxicity increase” value was -11% (inactive).

`Cc1coc2c1CCC(C)C2` (stereo not given): the “cytotoxicity increase” value was 14.3% (inactive).

Regarding `Nc1n[nH]c(N)n1`, the “cytotoxicity increase” value is 8.89% (inactive).

Take `CC(=O)Nc1cc([As](=O)(O)O)ccc1O`: the “cytotoxicity increase” value is -4.33% [at 35.3 µM] (inactive).

On to `COc1cc(OC)nc(NC(=O)NS(=O)(=O)c2ncccc2C(=O)N(C)C)n1`, for which the “cytotoxicity increase” value is -3.96% (inactive).
